# Data published in PubChem BioAssay (EPA / NIEHS).
# Some compounds were tested as several samples or in several runs, with calls that do not always agree. Activity calls are given as the source filed them. Rule for the calls: active = hit-call score of the fitted dose curve at least 0.9, where 1 is the maximum; inactive = score below 0.9.
# Experiments:
# [1] = read-out: Tissue Factor, F3 (gene 2152); experiment: BSK_CASM3C_TissueFactor: BioMAP Diversity Plus: CASM3C Assay for Tissue Factor Biomarker Activity (AID 2283052); conditions: primary human coronary artery smooth muscle cells; actives raise or lower the signal;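 note: cell surface tissue factor protein level read by ELISA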
# [2] = read-out: Interferon-gamma inducible Protein 10 (IP10), CXCL10 (gene 3627); experiment: BSK_hDFCGF_IP10: BioMAP Diversity Plus: hDFCGF Assay for Interferon-gamma inducible Protein 10 (IP10) Biomarker Activity (AID 2283053); conditions: primary human foreskin fibroblasts; actives raise or lower the signal
# In short: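 IP-10 levels, quantified by ELISA, are taken from human foreskin fibroblast cultures 24 h after chemical treatment, with DMSO serving as negative control and baseline for bidirectional analysis.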
# [3] = read-out: Urokinase-type plasminogen activator receptor (uPAR), PLAUR (gene 5329); experiment: BSK_CASM3C_uPAR: BioMAP Diversity Plus: CASM3C Assay for Urokinase-type plasminogen activator receptor (uPAR) Biomarker Activity (AID 2283054); conditions: primary human coronary artery smooth muscle cells; actives raise or lower the signal;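 note: cell-surface uPAR protein level quantified by ELISA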
# [4] = read-out: Vascular cell adhesion molecule 1 (VCAM1), VCAM1 (gene 7412); experiment: BSK_CASM3C_VCAM1: BioMAP Diversity Plus: CASM3C Assay for Vascular cell adhesion molecule 1 (VCAM1) Biomarker Activity (AID 2283055); conditions: primary human coronary artery smooth muscle cells; actives raise or lower the signal;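 note: VCAM-1 protein level quantified by ELISA on the cells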
# [5] = read-out: Collagen III, COL3A1 (gene 1281); experiment: BSK_hDFCGF_CollagenIII: BioMAP Diversity Plus: hDFCGF Assay for Collagen III Biomarker Activity (AID 2283056); conditions: primary human foreskin fibroblasts; actives raise or lower the signal
# In short: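 hDFCGF primary human dermal fibroblasts; 24 h chemical exposure; collagen III by ELISA; bidirectional curve fit vs DMSO baseline (gain or loss of signal).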
# [6] = read-out: Interleukin-8 (IL8), CXCL8 (gene 3576); experiment: BSK_hDFCGF_IL8: BioMAP Diversity Plus: hDFCGF Assay for Interleukin-8 (IL8) Biomarker Activity (AID 2283058); conditions: primary human foreskin fibroblasts; actives raise or lower the signal
# In short: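 ELISA read-out of IL-8 from primary human foreskin fibroblast cultures taken 24 h after dosing; values are bidirectional fits relative to DMSO vehicle.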
# [7] = BSK_hDFCGF_Proliferation: Cell Proliferation Assessment in the BioMAP Diversity Plus: hDFCGF Assay (AID 2283059); conditions: primary human foreskin fibroblasts;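 note: curves fitted for both rise and fall of signal versus DMSO baseline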
# In short: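 This proliferation readout used SRB total-protein staining of human foreskin fibroblasts […], normalized to DMSO with bidirectional curve fitting.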
# [8] = read-out: Macrophage colony-stimulating factor (MCSF), CSF1 (gene 1435); experiment: BSK_hDFCGF_MCSF: BioMAP Diversity Plus: hDFCGF Assay for Macrophage colony-stimulating factor (MCSF) Biomarker Activity (AID 2283060); conditions: primary human foreskin fibroblasts; actives raise or lower the signal
# In short: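 ELISA read-out of M-CSF in human dermal foreskin fibroblast cultures, 24 h after chemical dosing; gain or loss of signal fitted bidirectionally relative to DMSO baseline.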
# [9] = BSK_hDFCGF_SRB: Viability Assessment in the BioMAP Diversity Plus: hDFCGF Assay (AID 2283061); conditions: primary human foreskin fibroblasts;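 note: cells exposed to compound for 24 h before the read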
# In short: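 Primary human foreskin fibroblasts; 24 h post-dose; fixed 10% TCA, stained 0.1% SRB, A560 read; total protein as overt cytotoxicity measure; curves fit bidirectionally vs DMSO control.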
# [10] = read-out: Monokine induced gamma interferon (MIG), CXCL9 (gene 4283); experiment: BSK_hDFCGF_MIG: BioMAP Diversity Plus: hDFCGF Assay for Monokine induced gamma interferon (MIG) Biomarker Activity (AID 2283063); conditions: primary human foreskin fibroblasts; actives raise or lower the signal
# In short: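 Fibroblasts (human foreskin, primary) dosed, 24 h, MIG by ELISA; fit bidirectional vs DMSO.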
# [11] = read-out: Matrix Metallopeptidase 1 (MMP1), MMP1 (gene 4312); experiment: BSK_hDFCGF_MMP1: BioMAP Diversity Plus: hDFCGF Assay for Matrix Metallopeptidase 1 (MMP1) Biomarker Activity (AID 2283064); conditions: primary human foreskin fibroblasts; actives raise or lower the signal
# In short: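 Primary human foreskin fibroblasts exposed to chemicals for 24 h; MMP1 measured by ELISA. Cytotoxicity tracked by SRB staining in parallel cultures; bidirectional fit relative to DMSO.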
# [12] = read-out: Vascular cell adhesion molecule 1 (VCAM1), VCAM1 (gene 7412); experiment: BSK_hDFCGF_VCAM1: BioMAP Diversity Plus: hDFCGF Assay for Vascular cell adhesion molecule 1 (VCAM1) Biomarker Activity (AID 2283065); conditions: primary human foreskin fibroblasts; actives raise or lower the signal;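 for AC50: VCAM-1 protein level quantified by ELISA after 24 h chemical exposure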
# In short: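 ELISA read-out of VCAM-1 on human skin fibroblasts, 24 h post-dose; gain or loss of signal fitted bidirectionally against DMSO baseline.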
# [13] = read-out: Plasminogen activator inhibitor-1 (PAI1), SERPINE1 (gene 5054); experiment: BSK_hDFCGF_PAI1: BioMAP Diversity Plus: hDFCGF Assay for Plasminogen activator inhibitor-1 (PAI1) Biomarker Activity (AID 2283066); conditions: primary human foreskin fibroblasts; actives raise or lower the signal
# In short: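 PAI-1 levels, determined by ELISA, served as the endpoint in human foreskin fibroblast cultures exposed to compound for 24 h, with DMSO as baseline.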
# [14] = read-out: Intercellular Adhesion Molecule 1 (ICAM1), ICAM1 (gene 3383); experiment: BSK_KF3CT_ICAM1: BioMAP Diversity Plus: KF3CT Assay for Intercellular Adhesion Molecule 1 (ICAM1) Biomarker Activity (AID 2283067); conditions: primary human keratinocytes with fibroblasts; actives raise or lower the signal
# In short: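 ELISA readout of ICAM-1; KF3CT human skin co-culture (keratinocytes + foreskin fibroblasts), 24 h post-dose; gain/loss fit vs DMSO baseline.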
# [15] = read-out: Interferon-gamma inducible Protein 10 (IP10), CXCL10 (gene 3627); experiment: BSK_KF3CT_IP10: BioMAP Diversity Plus: KF3CT Assay for Interferon-gamma inducible Protein 10 (IP10) Biomarker Activity (AID 2283068); conditions: primary human keratinocytes with fibroblasts; actives raise or lower the signal
# In short: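 Signal is secreted/surface IP-10 by ELISA in a human primary skin co-culture of keratinocytes and foreskin fibroblasts, taken 24 h post-dosing; DMSO served as negative control.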
# [16] = BSK_KF3CT_SRB: Viability Assessment in the BioMAP Diversity Plus: KF3CT Assay (AID 2283069); conditions: primary human keratinocytes with fibroblasts;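 note: total protein by sulforhodamine B staining as a cytotoxicity measure; read 24 h after compound addition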
# In short: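 Human keratinocyte and foreskin fibroblast co-culture exposed to chemical for 24 h. Total protein measured in parallel cultures by 0.1% sulforhodamine B staining after 10% TCA fixation, read at 560 nm; bidirectional fit relative to DMSO.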
# [17] = read-out: Interleukin-1 alpha (IL1a), IL1A (gene 3552); experiment: BSK_KF3CT_IL1a: BioMAP Diversity Plus: KF3CT Assay for Interleukin-1 alpha (IL1a) Biomarker Activity (AID 2283070); conditions: primary human keratinocytes with fibroblasts; actives raise or lower the signal
# In short: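 Primary human keratinocyte plus foreskin fibroblast co-culture, dosed and measured at 24 h in 96-well plates. IL-1a level quantified by ELISA; bidirectional fit relative to DMSO.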
# [18] = read-out: TIMP metallopeptidase inhibitor 2 (TIMP2), TIMP2 (gene 7077); experiment: BSK_KF3CT_TIMP2: BioMAP Diversity Plus: KF3CT Assay for TIMP metallopeptidase inhibitor 2 (TIMP2) Biomarker Activity (AID 2283071); conditions: primary human keratinocytes with fibroblasts; actives raise or lower the signal
# In short: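 Keratinocyte–fibroblast co-culture, 24 h exposure; TIMP-2 ELISA, DMSO-normalised bidirectional fit. Parallel SRB (0.1%, TCA-fixed, 560 nm) total-protein staining gauges cytotoxicity.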
smiles,measurement,setting,value
CCCCCCC(C)OC(=O)COc1nc(F)c(Cl)c(N)c1Cl (centres undefined),outcome,[1],inactive
same,AC50,[2],13.5 µM (active)
same,outcome,[3],inactive
same,AC50,[4],32.8 µM (active)
same,AC50,[5],20 µM (active)
same,AC50,[6],29.6 µM (active)
same,AC50,[7],6.82 µM (active)
same,AC50,[8],13.8 µM (active)
same,AC50,[9],14.9 µM (active)
same,AC50,[10],15 µM (active)
same,AC50,[11],30.3 µM (active)
same,AC50,[12],13.4 µM (active)
same,AC50,[13],25.8 µM (active)
same,AC50,[14],31.4 µM (active)
same,outcome,[15],inactive
same,AC50,[16],30.4 µM (active)
same,AC50,[17],33.3 µM (active)
same,AC50,[18],31.6 µM (active)
COC(=O)c1ccccc1C(=O)O,outcome,[1],inactive
same,AC50,[2],31.5 µM (active)
same,outcome,[3],inactive
same,outcome,[4],inactive
same,outcome,[5],inactive
same,outcome,[6],inactive
same,outcome,[7],inactive
same,outcome,[8],inactive
same,outcome,[9],inactive
same,outcome,[10],inactive
same,outcome,[11],inactive
same,outcome,[12],inactive
same,outcome,[13],inactive
same,outcome,[14],inactive
same,AC50,[15],10.4 µM (active)
same,outcome,[16],inactive
same,outcome,[17],inactive
same,outcome,[18],inactive
CCCN(CCC)C(=O)SCC,outcome,[1],inactive
same,outcome,[2],inactive
same,outcome,[3],inactive
same,outcome,[4],inactive
same,outcome,[5],inactive
same,outcome,[6],inactive
same,outcome,[7],inactive
same,outcome,[9],inactive
same,outcome,[10],inactive
same,outcome,[11],inactive
same,outcome,[12],inactive
same,outcome,[13],inactive
same,outcome,[14],inactive
same,AC50,[15],36.1 µM (active)
same,outcome,[15],inactive
same,outcome,[16],inactive
same,outcome,[17],inactive
same,outcome,[18],inactive
